Results from PubChem BioAssay AID1159580 (chemical genetic matrix, 2015).
Screen size: about 5,500 compounds; about 2,000 (36%) were called active. Roughly 18% stayed inconclusive and do not appear here. No stated cut-off is given here; in the data, active means normalized growth mostly below about 0.91 (no sharp cut-off); inconclusive means no clear call, values can overlap the other calls; inactive means mostly above about 0.92. Some of the results follow.

Assay: chemical genetic growth profiling, strain panel (AID 1159580);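 further: tested at 20 µM; growth read once vehicle control cultures reached saturation at 30 °C; 1 = growth at the plate median or of vehicle wells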
Conditions: growth OD

Measured: normalized growth

COC1=CC(=O)C=C(OC)C1=O
inactive: S. cerevisiae deletion strains, locus YKL009W, strain mrt4, stronger effect = lower value 0.956 | S. cerevisiae deletion strains, locus YKL068W, stronger effect = lower value 0.972 | S. cerevisiae deletion strains, locus YKL085W, strain MDH1 (second series), stronger effect = lower value 0.981 | S. cerevisiae deletion strains, locus YKL085W, strain MDH1, stronger effect = lower value 0.981 | S. cerevisiae deletion strains, locus YKL160W, strain elf1, stronger effect = lower value 0.971 | S. cerevisiae deletion strains, locus YKL190W, strain CNB1, stronger effect = lower value 0.989 | S. cerevisiae deletion strains, locus YKR001C, strain vps1, stronger effect = lower value 0.995 | S. cerevisiae deletion strains, locus YKR026C, strain gcn3, stronger effect = lower value 0.995 | S. cerevisiae deletion strains, locus YKR091W, strain srl3, stronger effect = lower value 1 | S. cerevisiae deletion strains, locus YLL001W, strain dnm1, stronger effect = lower value 0.996 | S. cerevisiae deletion strains, locus YLL026W, stronger effect = lower value 0.991 | S. cerevisiae deletion strains, locus YLL041C, strain sdh2, stronger effect = lower value 1.01 | S. cerevisiae deletion strains, locus YLR027C, strain aat2, stronger effect = lower value 0.997 | S. cerevisiae deletion strains, locus YLR039C, strain RIC1, stronger effect = lower value 0.981 | S. cerevisiae deletion strains, locus YLR058C, strain SHM2, stronger effect = lower value 0.988 | S. cerevisiae deletion strains, locus YLR102C, strain apc9, stronger effect = lower value 0.982 | S. cerevisiae deletion strains, locus YLR113W, strain HOG1, stronger effect = lower value 0.998 | S. cerevisiae deletion strains, locus YLR221C, strain rsa3, stronger effect = lower value 1 | S. cerevisiae deletion strains, locus YLR258W, strain gsy2, stronger effect = lower value 0.997 | S. cerevisiae deletion strains, locus YLR262C, strain YPT6 (second series), stronger effect = lower value 0.946 | S. cerevisiae deletion strains, locus YLR262C, strain YPT6, stronger effect = lower value 0.967 | S. cerevisiae deletion strains, locus YLR268W, strain sec22, stronger effect = lower value 0.989 | S. cerevisiae deletion strains, locus YLR320W, strain mms22, stronger effect = lower value 0.955 | S. cerevisiae deletion strains, locus YLR330W, strain CHS5, stronger effect = lower value 0.997 | S. cerevisiae deletion strains, locus YLR342W, strain FKS1 (second series), stronger effect = lower value 1.02 | S. cerevisiae deletion strains, locus YLR342W, strain FKS1, stronger effect = lower value 0.976 | S. cerevisiae deletion strains, locus YLR357W, strain rsc2, stronger effect = lower value 0.99 | S. cerevisiae deletion strains, locus YLR370C, strain arc18, stronger effect = lower value 1.01 | S. cerevisiae deletion strains, locus YLR371W, strain rom2, stronger effect = lower value 0.989 | S. cerevisiae deletion strains, locus YLR384C, strain iki3, stronger effect = lower value 0.986 | S. cerevisiae deletion strains, locus YLR418C, strain cdc73, stronger effect = lower value 0.999 | S. cerevisiae deletion strains, locus YML016C, strain PPZ1, stronger effect = lower value 0.994 | S. cerevisiae deletion strains, locus YML032C, strain rad52, stronger effect = lower value 0.973 | S. cerevisiae deletion strains, locus YML120C, strain ndi1, stronger effect = lower value 1.01 | S. cerevisiae deletion strains, locus YML124C, strain tub3, stronger effect = lower value 0.987 | S. cerevisiae deletion strains, locus YMR058W, strain fet3, stronger effect = lower value 1.02 | S. cerevisiae deletion strains, locus YMR078C, strain ctf18, stronger effect = lower value 0.999 | S. cerevisiae deletion strains, locus YMR125W, strain sto1, stronger effect = lower value 1.02 | S. cerevisiae deletion strains, locus YMR129W, stronger effect = lower value 0.999 | S. cerevisiae deletion strains, locus YMR205C, strain PFK2, stronger effect = lower value 0.983 | S. cerevisiae deletion strains, locus YMR223W, strain ubp8, stronger effect = lower value 0.993 | S. cerevisiae deletion strains, locus YMR231W, strain pep5, stronger effect = lower value 1.01 | S. cerevisiae deletion strains, locus YMR307W, strain GAS1, stronger effect = lower value 1.12 | S. cerevisiae deletion strains, locus YNL067W, strain RPL9B, stronger effect = lower value 0.997 | S. cerevisiae deletion strains, locus YNL071W, strain lat1, stronger effect = lower value 0.989 | S. cerevisiae deletion strains, locus YNL183C, strain NPR1, stronger effect = lower value 0.95 | S. cerevisiae deletion strains, locus YNL209W, strain ssb2, stronger effect = lower value 0.996 | S. cerevisiae deletion strains, locus YNL233W, strain BNI4, stronger effect = lower value 1.02 | S. cerevisiae deletion strains, locus YNL248C, strain rpa49, stronger effect = lower value 1.01 | S. cerevisiae deletion strains, locus YNL250W, strain rad50, stronger effect = lower value 0.987 | S. cerevisiae deletion strains, locus YNL271C, strain bni1, stronger effect = lower value 0.99 | S. cerevisiae deletion strains, locus YNL298W, strain CLA4, stronger effect = lower value 0.999 | S. cerevisiae deletion strains, locus YNL307C, strain MCK1, stronger effect = lower value 0.992 | S. cerevisiae deletion strains, locus YNL322C, strain KRE1 (second series), stronger effect = lower value 0.996 | S. cerevisiae deletion strains, locus YNL322C, strain KRE1, stronger effect = lower value 0.993 | S. cerevisiae deletion strains, locus YNR049C, strain mso1, stronger effect = lower value 1 | S. cerevisiae deletion strains, locus YNR052C, strain pop2, stronger effect = lower value 1.01 | S. cerevisiae deletion strains, locus YOL006C, strain TOP1, stronger effect = lower value 1.17 | S. cerevisiae deletion strains, locus YOL012C, strain htz1 0.746 | S. cerevisiae deletion strains, locus YOL147C, strain pex11, stronger effect = lower value 0.988 | S. cerevisiae deletion strains, locus YOR001W, strain rrp6, stronger effect = lower value 1 | S. cerevisiae deletion strains, locus YOR061W, strain CKA2, stronger effect = lower value 0.965 | S. cerevisiae deletion strains, locus YOR069W, strain VPS5, stronger effect = lower value 0.991 | S. cerevisiae deletion strains, locus YOR070C, strain gyp1, stronger effect = lower value 0.996 | S. cerevisiae deletion strains, locus YOR080W, strain dia2, stronger effect = lower value 1.01 | S. cerevisiae deletion strains, locus YOR083W, strain WHI5, stronger effect = lower value 0.927 | S. cerevisiae deletion strains, locus YOR106W, strain vam3, stronger effect = lower value 0.97 | S. cerevisiae deletion strains, locus YOR136W, strain idh2, stronger effect = lower value 0.972 | S. cerevisiae deletion strains, locus YOR144C, strain elg1, stronger effect = lower value 0.994 | S. cerevisiae deletion strains, locus YOR184W, strain ser1, stronger effect = lower value 0.982 | S. cerevisiae deletion strains, locus YOR231W, strain MKK1, stronger effect = lower value 1.01 | S. cerevisiae deletion strains, locus YOR265W, strain rbl2, stronger effect = lower value 0.994 | S. cerevisiae deletion strains, locus YOR270C, strain vph1, stronger effect = lower value 0.94 | S. cerevisiae deletion strains, locus YOR290C, strain snf2, stronger effect = lower value 0.991 | S. cerevisiae deletion strains, locus YOR316C, strain cot1, stronger effect = lower value 0.986 | S. cerevisiae deletion strains, locus YPL051W, strain arl3, stronger effect = lower value 0.998 | S. cerevisiae deletion strains, locus YPL055C, strain LGE1, stronger effect = lower value 1.04 | S. cerevisiae deletion strains, locus YPL078C, strain atp4, stronger effect = lower value 0.962 | S. cerevisiae deletion strains, locus YPL106C, strain sse1, stronger effect = lower value 0.994 | S. cerevisiae deletion strains, locus YPL240C, strain hsp82, stronger effect = lower value 0.991 | S. cerevisiae deletion strains, locus YPL241C, strain CIN2, stronger effect = lower value 0.986 | S. cerevisiae deletion strains, locus YPL256C, strain CLN2, stronger effect = lower value 1.01 | S. cerevisiae deletion strains, locus YPR119W, strain clb2, stronger effect = lower value 0.981 | S. cerevisiae deletion strains, locus YPR141C, strain kar3, stronger effect = lower value 0.983 | S. cerevisiae deletion strains, locus YPR163C, strain tif3, stronger effect = lower value 1 | S. cerevisiae deletion strains, locus YPR167C, strain met16, stronger effect = lower value 0.976 | S. cerevisiae deletion strains, strain wtn01, stronger effect = lower value 0.981 | S. cerevisiae strains, strain wild type, stronger effect = lower value 1
